The source made the active and inactive calls.

For experiment [1], the system named is Plasmodium falciparum Sir2 (PF13_0152, Sir2A). Kind of experiment: Plasmodium falciparum Sir2A binding compounds – biochemical, small-molecule microarray, 635 nm fluorescence, primary screen (AID 1098).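 Also: score merges spot fluorescence intensity with its signal-to-noise ratio.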 Particulars: fluorescence 635 nm, higher = more signal.
Experiment [2] in a line: probe aDKK1 binding to arrayed compounds – biochemical, biotinylated probe, 635/667 nm fluorescence, primary screen (AID 1099).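 Also: score merges 667nm spot fluorescence with signal to noise across triplicate slides.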 Particulars: small-molecule microarray, higher = more signal.
Experiment [3] in a line: probe aCHRDL2 binding to arrayed compounds – biochemical, biotinylated probe, 635/667 nm fluorescence, primary screen (AID 1100). Particulars: small-molecule microarray, higher = more signal.
Experiment [4] can be described thus: change in splice reporter luminescence, either direction, cell-based, HEK293, spliceosome inhibition project, primary screen (AID 1101).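 Also: HEK293 cells carrying a splicing-competent luciferase reporter gene; test concentration not given here.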 Particulars: HEK293 splicing luciferase reporter, 24 h, higher = more signal, called active from +8 up or from −8 down. (In general: In a reporter assay the amount or activity of a reporter protein is the signal.)
For experiment [5], the target named is Fibroblast growth factor 10 (Homo sapiens) (UniProt O15520). Kind of experiment: compounds binding fibroblast growth factor 10 – biochemical, small-molecule microarray, 635 nm fluorescence, primary screen (AID 1102). Particulars: FGF10 binding, fluorescence 635 nm, higher = more signal.
Chain of Fibroblast growth factor 10 (Homo sapiens) (O15520 whole entry, looked up): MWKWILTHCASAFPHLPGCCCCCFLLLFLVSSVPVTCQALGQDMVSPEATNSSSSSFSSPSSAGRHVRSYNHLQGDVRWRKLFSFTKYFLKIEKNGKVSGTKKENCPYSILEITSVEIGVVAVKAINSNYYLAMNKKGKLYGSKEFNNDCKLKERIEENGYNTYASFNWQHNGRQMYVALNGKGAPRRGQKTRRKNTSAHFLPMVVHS
Experiment [6] concerns glycogen synthase kinase-3 (GSK3A per assay name; protocol says GSK3B). Kind of experiment: compounds binding glycogen synthase kinase-3 – biochemical, small-molecule microarray, 635 nm fluorescence, GSK3A, primary screen (AID 1103). Also: the record names both GSK3A and GSK3B. The note with it: fluorescence 635 nm, higher = more signal.
For experiment [7], the target named is Epidermal growth factor receptor (Homo sapiens) (UniProt P00533). As to the kind of experiment: compounds binding epidermal growth factor receptor – biochemical, small-molecule microarray, 635 nm fluorescence, primary screen (AID 1104).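 Also: score merges 667 nm emission intensity with spot signal to noise over triplicate slides.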 Particulars: EGFR binding, higher = more signal.
Chain of Epidermal growth factor receptor (Homo sapiens) (P00533 whole entry, looked up): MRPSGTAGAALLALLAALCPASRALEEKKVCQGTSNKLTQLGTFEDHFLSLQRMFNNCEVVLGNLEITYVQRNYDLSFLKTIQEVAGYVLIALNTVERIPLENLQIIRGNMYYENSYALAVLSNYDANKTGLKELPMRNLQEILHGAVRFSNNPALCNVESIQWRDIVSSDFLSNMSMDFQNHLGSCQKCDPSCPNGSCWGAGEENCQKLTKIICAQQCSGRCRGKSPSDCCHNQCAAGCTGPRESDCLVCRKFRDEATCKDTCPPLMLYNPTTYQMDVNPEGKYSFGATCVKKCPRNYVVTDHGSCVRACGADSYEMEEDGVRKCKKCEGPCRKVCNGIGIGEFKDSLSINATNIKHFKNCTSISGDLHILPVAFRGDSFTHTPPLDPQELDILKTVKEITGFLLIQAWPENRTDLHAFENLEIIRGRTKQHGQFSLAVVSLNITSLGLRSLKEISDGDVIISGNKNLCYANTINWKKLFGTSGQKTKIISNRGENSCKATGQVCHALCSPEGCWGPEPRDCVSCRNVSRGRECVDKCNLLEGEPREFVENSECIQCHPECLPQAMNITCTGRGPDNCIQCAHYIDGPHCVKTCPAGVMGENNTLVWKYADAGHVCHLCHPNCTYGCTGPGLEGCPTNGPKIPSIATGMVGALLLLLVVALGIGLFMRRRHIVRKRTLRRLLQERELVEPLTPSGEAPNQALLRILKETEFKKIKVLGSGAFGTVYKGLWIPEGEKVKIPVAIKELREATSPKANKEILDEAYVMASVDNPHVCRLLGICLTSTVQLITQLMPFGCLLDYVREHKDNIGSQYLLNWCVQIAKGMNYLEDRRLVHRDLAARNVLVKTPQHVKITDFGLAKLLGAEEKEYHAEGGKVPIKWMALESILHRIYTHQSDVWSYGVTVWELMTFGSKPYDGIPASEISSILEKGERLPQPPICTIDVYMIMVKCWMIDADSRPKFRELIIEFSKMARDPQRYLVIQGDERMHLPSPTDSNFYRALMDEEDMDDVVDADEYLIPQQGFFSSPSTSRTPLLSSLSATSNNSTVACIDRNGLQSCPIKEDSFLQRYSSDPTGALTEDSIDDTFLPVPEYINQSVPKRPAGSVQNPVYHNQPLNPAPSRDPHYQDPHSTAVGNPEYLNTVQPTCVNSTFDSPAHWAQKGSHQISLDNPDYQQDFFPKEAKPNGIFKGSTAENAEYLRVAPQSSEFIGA
For experiment [8], the target named is Follistatin-related protein 3 (Homo sapiens) (UniProt O95633). As to the kind of experiment: compounds binding follistatin-related protein 3 – biochemical, small-molecule microarray, 635 nm fluorescence, primary screen (AID 1105).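 Also: score merges emission near 667 nm and signal to noise per printed spot across three slides.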 Particulars: FSTL3 binding, higher = more signal.
Chain of Follistatin-related protein 3 (Homo sapiens) (O95633 whole entry, looked up): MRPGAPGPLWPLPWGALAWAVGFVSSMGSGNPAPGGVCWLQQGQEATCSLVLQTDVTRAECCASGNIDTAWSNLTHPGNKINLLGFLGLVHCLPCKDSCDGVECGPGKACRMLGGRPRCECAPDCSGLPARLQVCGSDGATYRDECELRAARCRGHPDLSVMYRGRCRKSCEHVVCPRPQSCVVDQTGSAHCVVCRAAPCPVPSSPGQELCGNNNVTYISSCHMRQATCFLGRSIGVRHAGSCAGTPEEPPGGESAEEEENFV
Experiment [9] concerns the target Dickkopf-related protein 1 (Homo sapiens) (UniProt O94907). Kind of experiment: small molecules binding DKK1 protein – biochemical, small-molecule microarray, 635 nm fluorescence scan, primary screen (AID 1106).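 Also: score merges emission near 667 nm with signal to noise over three replicate slides.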 The note with it: higher = more signal.
For experiment [10], the system named is Inhibin beta A chain (activin A). Kind of experiment: small molecules binding activin A – biochemical, small-molecule microarray, 635 nm fluorescence scan, primary screen (AID 1107).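 Also: mouse activin A protein probed at 4.33 µg/mL on printed slides; score merges bound-protein fluorescence near 667 nm with spot signal-to-noise.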 The note with it: INHBA, higher = more signal.
The test system of experiment [11] is Human papillomavirus type 1a protein E7 (residues 44-93). As to the kind of experiment: small molecules binding HPV E7 44-93 – biochemical, small-molecule microarray, residues 44-93, 635 nm fluorescence, primary screen (AID 1108).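 Also: E7 fragment applied at 1 µg/mL in TBST for 1 h at 4 C; score combines spot fluorescence with its signal to noise ratio.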 Particulars: fluorescence 635 nm, higher = more signal.
Experiment [12] in a line: hepatitis C replication reporter changes, two-sided – Huh7 cells, luciferase reporter, HCV replication inhibitor project, primary screen (AID 1109).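 Also: huh7 hepatoma cells harbouring a luciferase neomycin HCV replicon reporter; luciferase luminescence as measure of HCV replicon replication; test concentration not given here.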 Particulars: Huh7 HCV replicon luciferase reporter, 48 h; higher = more signal.
For experiment [13], the target named is Left-right determination factor 2 (Homo sapiens) (UniProt O00292). As to the kind of experiment: small molecules binding LEFTY2 protein – biochemical, small-molecule microarray, 635 nm fluorescence scan, primary screen (AID 1110). The note with it: higher = more signal.
Chain of Left-right determination factor 2 (Homo sapiens) (O00292 whole entry, looked up): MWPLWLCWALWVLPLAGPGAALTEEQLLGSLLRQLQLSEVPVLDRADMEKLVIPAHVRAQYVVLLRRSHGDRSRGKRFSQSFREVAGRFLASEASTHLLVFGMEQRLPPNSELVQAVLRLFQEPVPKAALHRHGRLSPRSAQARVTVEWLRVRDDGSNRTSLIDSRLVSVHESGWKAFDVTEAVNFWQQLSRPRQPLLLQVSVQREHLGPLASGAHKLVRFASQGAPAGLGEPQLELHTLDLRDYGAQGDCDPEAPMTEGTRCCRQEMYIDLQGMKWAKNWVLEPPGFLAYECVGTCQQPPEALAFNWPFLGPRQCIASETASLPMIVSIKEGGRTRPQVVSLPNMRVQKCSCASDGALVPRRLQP
Experiment [14] has as its target Calmodulin-1 (Homo sapiens) (UniProt P0DP23). Kind of experiment: small molecules binding calmodulin-1 with EGTA – biochemical, small-molecule microarray, Cy5-labelled CALM1, profiling panel (AID 1111).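 Also: labelled calmodulin applied in Tris saline Tween buffer holding calcium plus EGTA and DTT.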 Particulars: Cy5-CALM1 binding fluorescence, higher = more signal.
The target is the same in experiment [15]. Kind of experiment: small molecules binding Ca-loaded calmodulin-1 – biochemical, small-molecule microarray, Cy5-labelled CALM1, plus calcium, artefact control for SMM control-protein annotation, profiling panel (AID 1112).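 Also: score merges spot fluorescence with signal to noise from triplicate slides.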 The note with it: Cy5-CALM1 binding fluorescence, higher = more signal.
Experiment [16] in a line: probe aWnt5a binding to arrayed compounds – biochemical, biotinylated probe, 635/667 nm fluorescence, primary screen (AID 1113).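 Also: score merges 667 nm fluorescence intensity with signal-to-noise per printed feature.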 Particulars: small-molecule microarray, higher = more signal.
Experiment [17] can be described thus: probe aShh binding to arrayed compounds – biochemical, biotinylated probe, 635/667 nm fluorescence, primary screen (AID 1114).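 Also: probe is biotin-labelled aShh protein from a stem cell growth factor screen; measures binding of labelled protein to compounds printed on the slide; score merges feature fluorescence at 667 nm with signal-to-noise.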 The note with it: small-molecule microarray, higher = more signal.
Experiment [18] is described as follows: probe aNog binding to arrayed compounds – biochemical, biotinylated probe, 635/667 nm fluorescence, primary screen (AID 1115).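 Also: probe is biotinylated aNog protein used at 0.15 µg/mL for 1 h at 4 C; z-score combines 667 nm fluorescence of each spot with its signal to noise.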 The note with it: small-molecule microarray, higher = more signal.
Experiment [19] has as its target Torsin-1A-interacting protein 1 (Homo sapiens) (UniProt Q5JTV8). As to the kind of experiment: compound microarray binding of lysate hLAP1 – cell lysate, small-molecule microarray, COS7 lysate, 635/667 nm fluorescence, primary screen (AID 1116). Particulars: 635 nm fluorescence, higher = more signal.
The target in experiment [20] is Alpha-bungarotoxin (Bungarus multicinctus) (UniProt P60615). Kind of experiment: compounds binding labelled alpha-BTX control protein – biochemical, small-molecule microarray, Alexa647 label, 635/667 nm fluorescence, artefact control for SMM control protein annotation, profiling panel (AID 1117). Particulars: alpha-BTX-A647 binding fluorescence, higher = more signal.
Chain of Alpha-bungarotoxin (Bungarus multicinctus) (P60615 whole entry, looked up): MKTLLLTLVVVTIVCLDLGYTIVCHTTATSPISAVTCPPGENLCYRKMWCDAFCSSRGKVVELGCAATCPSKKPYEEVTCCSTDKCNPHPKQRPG

Chain of Dickkopf-related protein 1 (Homo sapiens) (O94907 whole entry, looked up): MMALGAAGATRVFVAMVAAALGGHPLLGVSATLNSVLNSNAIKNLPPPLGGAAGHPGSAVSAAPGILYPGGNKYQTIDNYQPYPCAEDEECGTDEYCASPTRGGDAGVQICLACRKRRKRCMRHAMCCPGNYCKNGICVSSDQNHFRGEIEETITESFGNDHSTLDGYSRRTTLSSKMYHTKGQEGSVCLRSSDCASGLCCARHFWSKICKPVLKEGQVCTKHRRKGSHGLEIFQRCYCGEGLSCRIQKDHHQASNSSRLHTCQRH
Chain of Torsin-1A-interacting protein 1 (Homo sapiens) (Q5JTV8 whole entry, looked up): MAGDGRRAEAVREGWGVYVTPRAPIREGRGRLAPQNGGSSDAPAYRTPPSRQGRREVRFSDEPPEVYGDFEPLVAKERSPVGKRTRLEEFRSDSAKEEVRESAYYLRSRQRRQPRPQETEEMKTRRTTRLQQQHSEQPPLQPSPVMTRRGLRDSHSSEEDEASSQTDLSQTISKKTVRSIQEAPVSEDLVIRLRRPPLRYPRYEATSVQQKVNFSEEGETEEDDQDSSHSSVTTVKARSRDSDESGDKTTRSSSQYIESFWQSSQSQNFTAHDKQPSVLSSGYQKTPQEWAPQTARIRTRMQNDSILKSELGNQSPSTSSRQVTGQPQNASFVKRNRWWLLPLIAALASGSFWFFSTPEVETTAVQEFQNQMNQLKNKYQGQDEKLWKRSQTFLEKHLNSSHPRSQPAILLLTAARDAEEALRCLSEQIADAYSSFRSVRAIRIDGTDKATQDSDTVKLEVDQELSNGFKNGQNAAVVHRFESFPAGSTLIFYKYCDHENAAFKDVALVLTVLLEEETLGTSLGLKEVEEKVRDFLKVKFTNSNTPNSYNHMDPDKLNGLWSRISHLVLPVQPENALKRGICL

As for `O=C1O[C@H](c2ccccc2)[C@H](c2ccccc2)N2[C@H]1[C@@H](C(=O)N1CCN(c3ncccn3)CC1)[C@]1(C(=O)Nc3ccc(C#CCCO)cc31)[C@H]2c1ccc(O)cc1`, the composite z-score in experiment [1] was 0.772; in experiment [2], -0.238; in [3], 0.422; in experiment [5], 1.06; in [6], -0.906; in experiment [7], 0.397. For the same compound, the composite z-score in experiment [8] is 0.0936; in [9], 0.359; in [10] it was -0.0667; in experiment [11], 1.08; in experiment [13] it was -0.379; in experiment [14], 0.562. In addition, the composite z-score in experiment [15] is 0.323; in experiment [16], 0.0215; in experiment [17] it was 0.0684; in [18], -0.0927; in [19] it was 0.516; in experiment [20] it was 1.55. For the same compound, the values for the z-score in experiment [4] and in experiment [12] were -0.057 (inactive) and -1.38, respectively.

For `COC(=O)C(CC#Cc1ccc2c(c1)[C@]1(C(=O)N2)[C@H](c2ccccc2OCCO)N2[C@H](c3ccccc3)[C@H](c3ccccc3)OC(=O)[C@H]2[C@@H]1C(=O)N1CCc2cc(OC)c(OC)cc2C1)C(=O)OC`, the composite z-score was 1.56 in [1]; 0.0978 in [2]; 0.048 in [3]; 0.71 in experiment [5]; 1.3 in experiment [6]; 1.02 in experiment [7]. Further, the composite z-score in experiment [8] was determined as 1.26; in [9], 0.882; in experiment [10], 0.279; in experiment [11], 1.37; in experiment [13], 0.541; in [14] it was 0.0823. Besides, the composite z-score is -0.34 in experiment [15]; -0.117 in [16]; -0.0626 in experiment [17]; -0.259 in [18]; 1.68 in experiment [19]; 0.647 in experiment [20]. For the same compound, the z-score in experiment [4] is -0.795 (inactive); in [12], -1.68.

In the case of `Cc1ccc(S[C@]2(C(=O)NC(C)C)CC(=O)N(C3CCCCC3)[C@@H]2c2ccc(CO)cc2I)cc1`, the composite z-score in experiment [1] was 1.16; in [2] it was 0.763; in [3], 0.547; in experiment [5] it was 0.612; in [6] it was 0.621; in experiment [7], -0.242. In addition, the composite z-score was 1.19 in experiment [8]; 0.205 in experiment [9]; 0.0441 in experiment [10]; 1.44 in experiment [11]; -0.0068 in [13]; 0.679 in [14]. Moreover, the composite z-score is -0.558 in experiment [15]; -0.0721 in experiment [16]; -0.0035 in [17]; 0.313 in experiment [18]; 0.208 in [19]; 1.52 in [20]. Besides, the z-score in experiment [4] is -0.504 (inactive); in experiment [12], -2.93.

On to `COCCOC(=O)N1C(=O)[C@@]2(c3ccccc31)[C@H](c1ccc(O)cc1)N1[C@H](c3ccccc3)[C@H](c3ccccc3)OC(=O)[C@H]1[C@@H]2C(=O)N1CCCCCCC1`, for which the composite z-score is 1.81 in experiment [1]; 2.94 in experiment [2]; 1.68 in [3]; 1.39 in [5]; 1.37 in [6]; 1.76 in experiment [7]. Also, the composite z-score was found to be 1.69 in [8]; 2.31 in [9]; 1.96 in experiment [10]; 1.34 in [11]; 1.51 in experiment [13]; 2.52 in experiment [14]. In addition, the composite z-score in [15] was 1.34; in experiment [16], 0.65; in experiment [17] it was 3.03; in [18] it was 3.42; in experiment [19], 4.5; in experiment [20], 3.04. The z-score in experiment [4] is -0.682 (inactive); in experiment [12], -2.23.

Take `O=C1[C@H]2C=C(I)[C@H](C[C@@H]2c2ccccc2)[C@@]12CO2`: the composite z-score in experiment [1] is -0.506; in [2] it was -0.322; in [3], -0.197; in experiment [5] it was 0.0211; in [6] it was -0.326; in experiment [7], 0.384. Further, the composite z-score in experiment [8] is -0.461; in [9] it was 0.485; in experiment [10], 1.15; in experiment [11] it was -0.0983; in experiment [13], 0.208; in experiment [14], -0.68. Also, the composite z-score was -0.661 in [15]; -0.0977 in experiment [16]; -0.117 in [17]; -0.172 in experiment [18]; 0.126 in experiment [19]; 0.0292 in experiment [20]. Further, the z-score in experiment [4] is 0.523 (inactive); in experiment [12] it was -3.6.

`COCCCN1C(=O)[C@@]2(c3ccc([N+](=O)[O-])cc3)CC(=O)N(CC34CC5CC(CC(C5)C3)C4)[C@@H]2c2ccc(CO)cc21`: the composite z-score in experiment [1] was 1.47; in experiment [2] it was -0.183; in experiment [3], -0.0705; in experiment [5], 0.329; in [6], 0.541; in experiment [7], -0.557. Also, the composite z-score in experiment [8] was 0.458; in experiment [9] it was -0.104; in [10] it was 0.405; in experiment [11], 0.372; in [13] it was -0.407; in [14], -0.226. Besides, the composite z-score in [15] is -0.406; in experiment [16], -0.096; in [17], -0.291; in experiment [18] it was -0.461; in experiment [19] it was -0.507; in experiment [20], 0.241. The z-score in experiment [4] was -0.515 (inactive); in [12], -0.445.

The values above are taken from PubChem BioAssay.
